{"source": "PubChem BioAssay (NCATS)", "note": "Values joined by “and” are separate entries in the source; they are usually repeats but may differ in a detail not shown here. Equal entries are not always repeated. Results filed as inconclusive are left out. Entries that show only a call come without a potency. Active and inactive are the calls of the source. Calls come from the whole dose curve; as a rule, active = well fitted inhibition curve with a large enough effect; inconclusive = small, poorly fitted or top-dose-only effect; inactive = flat fitted curve, though single readings scatter. Potency is the fitted concentration of half-maximal effect."}
{"experiment": "P-glycoprotein substrates identified in KB-8-5-11 adenocarcinoma cell line, qHTS therapeutic library screen (AID 1346987); note: nearly all actives have a fitted effect of over 65% in size", "conditions": "KB-8-5-11 (P-gp overexpressing) viability, CellTiter-Glo, 72 h; series mostly up to 44.5 µM", "in_short": "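Luminescence from CellTiter-Glo, read 5 min after addition, quantified survival of KB-8-5-11 (P-gp-overexpressing) cells exposed to compounds for 72 h. AC50 was derived from concentration-response curves.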"}
{"smiles": "NC(=O)Nc1sc(-c2ccc(F)cc2)cc1C(N)=O", "Potency": "8.33 µM (active)"}
{"smiles": "CC(C)(N)c1ccc(-c2nc3ccccc3nc2-c2ccccc2)cc1", "Potency": "418 nM (active) and 23.1 µM (active)"}
{"smiles": "C=C(C)[C@@H]1CC[C@]2(C(=O)O)CC[C@]3(C)[C@H](CC[C@@H]4[C@@]5(C)CC[C@H](O)C(C)(C)[C@@H]5CC[C@]43C)[C@@H]12", "Potency": "inactive"}
{"smiles": "C=C1C(=O)O[C@H]2[C@@H]1CCC(C)=CCC[C@@]1(C)O[C@@H]21", "Potency": "23.5 µM (active)"}
{"smiles": "C=Cc1c(C)c2cc3nc(cc4[nH]c(cc5nc(cc1[nH]2)C(C)=C5CCC(=O)O)c(CCC(=O)OC)c4C)[C@@]1(C)C3=CC=C(C(=O)OC)[C@H]1C(=O)OC", "Potency": "inactive"}
{"smiles": "Cc1ccc([N+](=O)[O-])cc1S(=O)(=O)N(C)N=Cc1cnc2ccc(Br)cn12", "Potency": "0.0209 µM (active)"}
{"smiles": "CCc1nc(-c2cccc(C)c2)c(-c2ccnc(NC(=O)c3ccccc3)c2)s1", "Potency": "20.9 µM (active)"}
{"smiles": "CCCc1nc(C(C)(C)O)c(C(=O)O)n1Cc1ccc(-c2ccccc2-c2nn[nH]n2)cc1", "Potency": "inactive"}
{"smiles": "CC(C)N(CC[C@H](c1ccccc1)c1cc(CO)ccc1O)C(C)C", "Potency": "inactive"}
{"smiles": "CC(C)N1[N]C(=C2C=c3cc(O)ccc3=N2)c2c(N)ncnc21", "Potency": "0.105 µM (active)"}
{"smiles": "CC(C)(O)CC[C@@H](O)[C@](C)(O)[C@H]1CC[C@@]2(O)C3=CC(=O)[C@@H]4C[C@@H](O)[C@@H](O)C[C@]4(C)[C@@H]3CC[C@]12C", "Potency": "inactive"}
{"smiles": "CN[C@H]1[C@@H](O)[C@@H]2O[C@@H]3O[C@H](C)CC(=O)[C@]3(O)O[C@@H]2[C@@H](NC)[C@H]1O", "Potency": "inactive"}
{"smiles": "C[C@H](CCC(=O)O)[C@H]1CCC2C3C[C@H](O)[C@@H]4C[C@H](O)CC[C@]4(C)C3CC[C@@]21C", "note": "(stereo partly drawn)", "Potency": "inactive"}
{"smiles": "O=C1c2cccc(O)c2C(=O)c2c(O)cc(CO)cc21", "Potency": "inactive"}
{"smiles": "C[C@]12CC[C@@H]3c4ccc(O)cc4CC[C@H]3[C@H]1CC[C@H]2O", "Potency": "7.43 µM (active)"}
{"smiles": "Cc1ccccc1C(=O)Nc1ccc(C(=O)N2CCCC(O)c3cc(Cl)ccc32)c(C)c1", "note": "(stereo not drawn)", "Potency": "inactive"}
{"smiles": "COc1ccc(CCC(=O)c2c(O)cc(O[C@@H]3O[C@H](CO)[C@@H](O)[C@H](O)[C@@H]3O[C@@H]3O[C@@H](C)[C@H](O)[C@@H](O)[C@@H]3O)cc2O)cc1O", "Potency": "inactive"}
{"smiles": "CCc1cnn2c(NCc3ccc[n+]([O-])c3)cc(N3CCCC[C@@H]3CCO)nc12", "Potency": "0.235 µM (active)"}
{"smiles": "CC(C)C[C@H](NC(=O)CNC(=O)c1cc(Cl)ccc1Cl)B1OC(=O)CC(CC(=O)O)(C(=O)O)O1", "note": "(stereo partly drawn)", "Potency": "0.935 µM (active)"}
{"smiles": "COc1cccc2c1C(=O)c1c(O)c3c(c(O)c1C2=O)C[C@@](O)(C(=O)CO)C[C@@H]3O[C@H]1C[C@H](N)[C@H](OC2CCCCO2)[C@H](C)O1", "note": "(stereo partly drawn)", "Potency": "5.26 µM (active)"}
{"smiles": "COC(=O)[C@@H]1[C@H]2C[C@@H]3c4[nH]c5ccccc5c4CCN3C[C@@H]2CC[C@@H]1O", "Potency": "inactive"}
{"smiles": "CNC(=O)c1cccc(-c2ccc3c(N4CCOC[C@H]4C)nc(N4CCOC[C@H]4C)nc3n2)c1", "Potency": "0.0662 µM (active)"}
{"smiles": "C[C@@H](Cc1cc2c(c(C(N)=O)c1)N(CCCO)CC2)NCCOc1ccccc1OCC(F)(F)F", "Potency": "inactive"}
{"smiles": "CC[C@@]1([C@@H]2O[C@@H]([C@H]3O[C@@](O)(CO)[C@H](C)C[C@H]3C)C[C@H]2C)CC[C@H]([C@]2(C)CC[C@]3(C[C@H](O)[C@@H](C)[C@@H]([C@@H](C)[C@@H](OC)[C@H](C)C(=O)O)O3)O2)O1", "Potency": "0.911 µM (active)"}
{"smiles": "CC(=O)C1=C(O)C=C2Oc3c(C(C)=O)c(O)c(C)c(O)c3C2(C)C1=O", "note": "(stereo not drawn)", "Potency": "inactive"}
{"smiles": "N#CC(=C(O)c1ccc(Cl)cc1Cl)c1nc2cc(Cl)ccc2c(=O)[nH]1", "Potency": "inactive"}
{"smiles": "CC(=O)NCC(=O)N1[C@H]2CC[C@H]1c1cc(Nc3ncc(C(F)(F)F)c(NC4CCC4)n3)ccc12", "Potency": "3.72 µM (active)"}
{"smiles": "Nc1ccn(C2CO[C@H](CO)O2)c(=O)n1", "note": "(stereo partly drawn)", "Potency": "inactive"}
{"smiles": "NC(=O)c1ncn([C@@H]2O[C@H](CO)[C@@H](O)[C@@H]2O)c1N", "Potency": "inactive"}
{"smiles": "Cc1cc(O)c2c(c1)C(=O)c1cccc(O)c1C2=O", "Potency": "inactive"}
{"smiles": "CC(C)Oc1ccc(C(=O)N[C@H](CNC(=O)CN(C)C)Cc2ccc(-c3cn4cccc([C@H](C)O)c4n3)cc2)cc1Cl", "Potency": "26.4 µM (active)"}
{"smiles": "COC(=O)[C@H](CCCN=C(N)N)NS(=O)(=O)c1ccc(C)cc1", "Potency": "inactive"}
{"smiles": "CC(C)c1cc(C(C)C)c(CC(=O)NS(=O)(=O)Oc2c(C(C)C)cccc2C(C)C)c(C(C)C)c1", "Potency": "7.31 µM (active)"}
